Assay outcomes deposited in PubChem by National Center for Advancing Translational Sciences (NCATS).
This is a sample that favours compounds with a hit; in the whole collection about 19% have one here.
HT1080 IDH1KD tx: toxicity to HT-1080 IDH1 knockdown cells (counter line); HT-1080 IDH1 knockdown viability, ATP luminescence, 48 h; Potency, µM (doses to about 46.1 µM), without a hit: at the highest dose activity, negative = toxicity, hits mostly cytotoxic; hit rate 2% among 360,000;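 also: potency is read from the fitted curve at half-maximal effect; 0% = DMSO wells and -100% = cell-free medium wells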
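In this qHTS, HT-1080 cells depleted of IDH1 are exposed for 48 h at 37 °C to compound titrations. Toxicity is scored from CellTiter-Glo luminescence, with DMSO as full viability and medium alone as none.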
HT1080-NT tox: kills 2HG-producing HT-1080-NT fibrosarcoma cells | HT-1080-NT fibrosarcoma viability, CellTiter-Glo ATP luminescence, 48 h | Potency, µM (top dose mostly 46.1 µM), inactives show top-dose activity, negative = less viability, hits mostly cytotoxic | hit rate 1.6% among 360,000 | AID 686970;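 also: NT is the 2HG producing partner of a matched IDH1 knockdown line; potency is read from the fitted curve at half-maximal effect; 0% = DMSO-treated cells and -100% = media-only wells without cells; nearly all actives have a fitted effect of over 55% in size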
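HT-1080-NT fibrosarcoma cells (2HG-overproducing), 750 cells/well in RPMI with 5% FBS, dosed after 2 h and incubated 48 h at 37C. CellTiter-Glo luminescence normalized to DMSO and no-cell wells; concentration-response curves fitted and classed.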
DT40 TDP1 no CPT: qHTS for Inhibitors of human tyrosyl-DNA phosphodiesterase 1 (TDP1): qHTS in cells in absence of CPT. DT40 Tdp1-/- hTDP1 cells, no CPT, ATP luminescence, 48 h. Potency, µM (titrated, usually from 46.2 µM), for the others: top-dose activity change, negative = growth inhibition, actives largely listed as inhibitors. hit rate 15% among 420,000; also: potency is read from the fitted curve at half-maximal effect; nearly all actives have a fitted effect of over 55% in size
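Chicken DT40 Tdp1-/- cells complemented with human TDP1, screened without camptothecin (DMSO vehicle only), 400 cells/well. Compounds pin-transferred, cells incubated at 37 °C for at least 48 hr. Growth read as ATP-dependent luminescence (CellTiter-Glo, 30 min at RT).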
DT40 TDP1 CPT: DT40-hTDP1 cell growth loss with CPT. AID 686979. Potency, µM (titrated, usually from 46.2 µM), inactives show top-dose activity change, negative = growth inhibition, actives largely listed as inhibitors. hit rate 12% among 420,000. chicken DT40 Tdp1-/-;hTDP1 cells + 20 nM CPT, ATP luminescence, 48 h; also: potency is read from the fitted curve at half-maximal effect; nearly all actives have a fitted effect of over 55% in size
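Cell growth measured by CellTiter-Glo luminescence after a minimum 48 h, 37 C compound exposure with 20 nM CPT in Tdp1-knockout DT40 cells stably expressing hTDP1, seeded 400/well; qHTS titration format.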
IL1B secr inh: blocks inflammasome-driven IL-1 beta release; activity change, % at 57.5 µM; hit rate 4.7% among 360,000; THP-1 LPS/ATP IL-1B secretion, AlphaLISA, 16 h; stronger effect = lower value; in the data active = activity change below about -50%; inconclusive = mostly about -30% to -49%
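THP-1 cells pretreated 1 hr with compounds (up to 57.5 uM final), then stimulated with LPS (250 ng/mL final) plus ATP (1.25 mM final); secreted IL-1B measured by AlphaLISA after 16 hr, decreased signal indicating inhibition.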
* = called active by the depositor; i = inactive; ? = inconclusive; nt = no result given; ! = not active in a repeat; [ ] = another dose, or the depositor's remark. Unless noted, calls follow the shape of the dose curve; as a rule, active = well fitted curve in the direction sought with a large enough effect; inconclusive = small, poorly fitted or top-dose-only effect, or another doubt; inactive = no such curve, though single readings can be large; an effect the other way counts as inactive or inconclusive. Unless noted, % is scaled to controls: 0 for no effect and ±100 for the full control effect.

SMILES | HT1080 IDH1KD tx | HT1080-NT tox | DT40 TDP1 no CPT | DT40 TDP1 CPT | IL1B secr inh
COc1ccc(NC(=O)N(C)C[C@H]2OCc3cnnn3CCCC(=O)N([C@@H](C)CO)C[C@H]2C)cc1 | 1% | 7% | -18% | -16% | 17
C/C(=N/OC(=O)c1ccccc1)c1oc(C)nc1C | 2% | -5% | 10% | 23% | -6
CCc1ccc(OCC(=O)N/N=C(\C)c2ccc(O)cc2O)cc1 | ? | -21% | 2.6µM* | 7.3µM* | 74
Cc1cc(C)n2nc(SCC(=O)NC(=O)c3ccc(OC(F)F)cc3)nc2n1 | 15% | 0% | -6% | -5% | 6
Cc1ccccc1-n1c2nc(=O)[nH]c(=O)c-2cc2c(Cl)cccc21 | nt | nt | 0.52µM* | 0.82µM* | nt
CCCCCCCCCCOC(=O)Cn1c(COc2ccccc2)[n+](C)c2ccccc21 | -6% | -24% | 2.6µM* | 5.8µM* | 0
Cc1cccn2c(=O)c(/C=C(\C#N)C(=O)NC3CCS(=O)(=O)C3)c(N3CCC(C)CC3)nc12 (configuration not stated) | 2% | 1% | ? | ? | -27
O=C(Nc1nc2c(s1)CCCC2)c1cc(-c2ccccc2)nc2ccccc12 | -1% | 9% | ? | ? | -7
Cc1noc(C)c1C(=O)OCC(=O)c1c(N)n(CC(C)C)c(=O)n(C)c1=O | 2% | 2% | ? | 18µM* | 1
COc1ccc(NC(=S)Nc2cc(C)[nH]n2)cc1Cl | 7% | 21% | 18µM* | ? | ?
CCCCN(C)CCN1C(=O)C2C(C(=O)Nc3ccc(C)cc3)C3C=CC2(O3)C1C(=O)NC1CCCCC1 (configuration not stated) | -4% | -4% | -22% | 0% | -54*
COc1ccc(O)c(CN2CCC3(CC2)c2ccccc2[C@@H](NC(=O)c2cccc(F)c2)[C@@H]3OC)c1 | nt | nt | 16µM* | -6%[9.04 µM] | nt
Cc1cc(N2C(=O)[C@@H]3[C@H](C2=O)[C@@H]2C[C@H]3C(Br)C2Br)no1 (some centres not stated) | 10% | 7% | -9% | 2% | 19
O=C(Nc1nc2ccccc2[nH]1)c1ccc(F)cc1 | ? | 0%[9.24 µM] | ? | -29% | -15
COc1ccc2oc(C(=O)N3CCN(c4ncccn4)CC3)c(C)c2c1 | 7% | 0% | -16% | -30% | 14
O=C(Nc1ccccc1)O[C@@H]1C[C@H]2CCC(=O)N3CC[C@@H](C1)[C@@H]23 | nt | nt | 11µM* | ? | nt
CN(C)c1ccc(NC(=O)Nc2ccc3c(c2)c(=O)n(C)n3-c2ccccc2)cc1 | ? | 16µM* | 21µM* | ? | -24
O=C(Cn1c(=O)n(Cc2ccccc2)c(=O)c2oc3ccccc3c21)Nc1ccc(Cl)cc1 | nt | nt | 18µM* | ? | nt
C[C@]12CC[C@@H]3c4ccc(OC(=O)c5ccccc5)cc4CC[C@H]3[C@@H]1CC[C@@H]2O | 0% | -1% | 13µM*! | 15µM*! | 17
CCOc1ccc(C(CC(=O)Nc2ccc(C(=O)OC)cc2)N2Cc3ccccc3C2=O)cc1OC (configuration not stated) | nt | nt | 1% | 2% | nt
Cc1ccc2cc(CN(Cc3cccs3)Cc3nnnn3CC3CCCO3)c(=O)[nH]c2c1C (configuration not stated) | -7% | 0% | 18µM* | ? | 12
COCCOc1ccc(C(F)(F)F)cc1NC(=O)CN1C(=O)NC(C)(c2ccc3c(c2)OCO3)C1=O (configuration not stated) | -16% | 0% | -11% | -28% | -13
C=CCNC(=O)c1c[nH]c2ccc(S(=O)(=O)N(C)c3ccc(OCC)cc3)cc2c1=O | 0% | 0% | 21µM* | 21µM* | 34
CC(C)CC(=O)Nc1ccc(-c2nnn(CC(=O)NCc3ccco3)n2)cc1 | -2% | 0% | -7% | -18% | 5
O=C(CSC1=NCCN1)C1COc2ccccc2O1 (configuration not stated) | ? | 2% | ? | 18µM* | -13
SMILES | HT1080 IDH1KD tx | HT1080-NT tox | DT40 TDP1 no CPT | DT40 TDP1 CPT | IL1B secr inh
COc1cccc(/C=C/C(=O)Nc2cccc(C(C)=O)c2)c1OC | 4% | 5% | ? | ? | -21
O=C(c1ccc2c(c1)[nH]c(=S)n1c3ccccc3nc21)N1CCN(c2cccc(Cl)c2)CC1 | -15% | 0% | 18µM* | 18µM* | 12
CCOC(=O)Cc1csc(NC(=O)COc2ccc(N(C)S(=O)(=O)c3cccs3)cc2)n1 | -3% | -5% | 29µM* | ? | -5
CCc1[nH]nc(C(=O)N2CCCC(Nc3cccc(F)c3)C2)c1C (configuration not stated) | 1% | 3% | -1% | -5% | -1
CC(=O)c1ccc(COC(=O)Cc2ccc([N+](=O)[O-])cc2)cc1 | -7% | 1% | -8% | -6% | -5
CC1C(=O)N(Cc2cn(CCC3OCCCO3)nn2)CCS(=O)(=O)N1Cc1ccc(-c2ccncc2)cc1 (configuration not stated) | -3% | -6% | 9.2µM* | -25% | -6
Cc1cccc(Cn2nc(C)cc2NC(=O)CCCn2ccc([N+](=O)[O-])n2)c1 | 12% | -3% | -16% | 12% | -9
C=CC[C@H](CC(=O)N[C@H](CO)Cc1ccccc1)C(=O)N[C@H](COC(=O)[C@H](CC=C)CC(=O)OC(C)(C)C)Cc1c[nH]c2ccccc12 | -1% | -6% | ? | ? | -16
Cc1ccc(CSC2=Nc3ccccc3C3=NC(CC(=O)NCc4ccco4)C(=O)N23)cc1 (configuration not stated) | 0% | 7% | -14% | -14% | 2
O=C(Cc1csc(-c2ccccc2)n1)NCc1cccs1 | 0% | -3% | -7% | 4% | 31
Cc1nnc(SCC(=O)NC2CC2)n1-c1ccccc1 | 9% | 13% | -4% | 22% | 3
O=C(N[C@H]1C/C=C\C[C@@H](CC(=O)N(CCO)Cc2ccccc2)C(=O)NC[C@H](c2ccccc2)OC1=O)OCC1c2ccccc2-c2ccccc21 | ? | 23µM* | 4.1µM* | 3.7µM* | 14
CCOc1ccc(NC(=O)C(=O)NCc2ccco2)cc1 | nt | nt | -2% | 1% | nt
Cc1ccc2c(c1)-c1nc(-c3ccc4c(c3)NC(=O)CO4)cc(-c3ccc(Cl)cc3)c1CO2 | nt | nt | 1.3µM* | 1.5µM* | nt
COc1ccc(C(=O)n2nnc3ccccc32)cc1Br | 6% | -2% | ? | 16µM* | -14
CCOC(=O)c1c2c(n(-c3ccc(OC)cc3)c1C)C(=O)C(=O)c1ccccc1-2 | 8.2µM* | 15µM* | 2.1µM* | 3.3µM* | -2
CC1(C(=O)NS(=O)(=O)C2CC2)CCCN(C(=O)c2cccc(Cl)c2)C1 (configuration not stated) | 27% | 4% | 1.5µM* | 7.3µM* | -2
